Source: PubChem (National Center for Advancing Translational Sciences (NCATS))
PNC inhibitor – inhibitors of perinucleolar compartment assembly; PC3M PTB-GFP, PNC prevalence imaging, 16 h; hits give low values; activity change (PNC), negative = inhibition, % at 10 µM; 140,000 tested, 3.1% active; AID 2417;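 active means readout at or below -70, meaning at least 70% loss of cells showing the perinucleolar compartment, a nuclear body marking cancer cells; inconclusive means readout between -30 and a set limit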
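Compounds are pinned in duplicate onto adhered PC3M cells stably expressing GFP-tagged PTB and incubated 16 h at 37 C. Cells are then fixed, nuclei stained with Hoechst, and PNC-positive cells counted.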
ALOX12 inhib – blocks human 12-lipoxygenase activity | purified 12-hLO, xylenol orange hydroperoxide absorbance | Potency, µM (series often up to 57.1 µM), usual class: inhibitors | 150,000 tested, 0.12% active | AID 1452; further: nearly all actives have a fitted effect of over 55% in size
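Xylenol orange chromogenic assay: hydroperoxide from 12hLO oxidises Fe(II), giving red-shifted Fe(III)-XO absorbance. Conditions: 150 nM enzyme, 40 uM arachidonic acid, 25 mM Hepes pH 7.0, 0.01% Triton X-100, 30 min, room temperature.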
IMPase inh – IMPase inhibition in cells. P97697. CHO-M1 cells, IP1 accumulation, HTRF TR-FRET ratio. inhibition (IP1 accumulation), % at 46.1 µM. 120,000 tested, under 10 active. AID 901; active means well fitted curve in the direction sought with a large enough effect in the signal ratio, not every such curve was filed as active; inconclusive means small, poorly fitted or top-dose-only effect, or a change in a side signal; inactive means no such curve, though single readings can be large or run the other way; the % refers to the signal ratio;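 further: cells stimulated with carbachol in lithium chloride buffer; higher means more IMPase inhibition seen as more IP1 and lower FRET ratio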
Target sequence (P97697 whole entry, looked up): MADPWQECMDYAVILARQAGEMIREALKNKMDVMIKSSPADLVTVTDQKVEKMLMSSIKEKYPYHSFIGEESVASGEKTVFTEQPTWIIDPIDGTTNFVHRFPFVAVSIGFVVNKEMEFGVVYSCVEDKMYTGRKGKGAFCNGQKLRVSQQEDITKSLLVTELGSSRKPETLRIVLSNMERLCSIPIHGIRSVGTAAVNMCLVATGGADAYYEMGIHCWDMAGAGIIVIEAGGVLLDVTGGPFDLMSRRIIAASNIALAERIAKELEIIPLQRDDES
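Cellular IMPase inhibition is scored as a rise in cytosolic IP1, detected by competitive TR-FRET between d2-labelled IP1 and a europium anti-IP1 antibody. M1-expressing CHO cells were stimulated with carbachol for 30 min at 37C, with lithium (50 mM LiCl) present in the buffer.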
IMPase Li cell – membrane-permeable IMPase blocker, potentiated with lithium | CHO-M1 cells, IP1 TR-FRET (IP-One), carbachol + lithium | Potency, µM (doses to about 59.4 µM), actives largely listed as inhibitors | 210,000 tested, 0.35% active | AID 1457;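 further: IP1 builds up when IMPase is blocked and the TR-FRET signal falls; nearly all actives have a fitted effect of over 50% in size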
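Concentration–response in CHO-M1 cells, lithium-potentiated; 30 min at 37C. IP1 detected by competitive TR-FRET after 10 min lysis at RT. Hill-fitted AC50.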
HPGD inh – HPGD (human) dehydrogenase inhibition | 150,000 tested, 4.3% active | P15428 | purified HPGD, NADH fluorescence kinetic, PGE2 substrate | Potency, µM, most hits filed as inhibitors; active means well fitted inhibition curve with a large enough effect, not every such curve was filed as active; inconclusive means small, poorly fitted or top-dose-only effect, or another doubt; inactive means no such curve, though single readings can be large or run the other way
Target sequence (P15428 whole entry, looked up): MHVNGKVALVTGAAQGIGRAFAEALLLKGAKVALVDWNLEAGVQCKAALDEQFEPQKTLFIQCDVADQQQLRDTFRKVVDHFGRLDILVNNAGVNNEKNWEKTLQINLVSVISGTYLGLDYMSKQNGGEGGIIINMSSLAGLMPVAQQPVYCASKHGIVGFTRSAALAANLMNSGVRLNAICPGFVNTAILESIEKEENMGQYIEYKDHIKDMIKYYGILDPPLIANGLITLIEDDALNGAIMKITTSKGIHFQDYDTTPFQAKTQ
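NADH formation kinetics: reaction with 30 uM PGE2 and 1 mM NAD+ (final), 20 nM enzyme, Tris-HCl pH 8 with Tween 20, after 15 min compound preincubation at room temperature. Fluorescence change, last versus first of five reads.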
ALDH1A1 inh – ALDH1A1 (human) enzyme inhibition. Purified ALDH1A1, NADH fluorescence, propionaldehyde substrate. 220,000 tested, 7.3% active. Potency, µM (top dose mostly 75.3 µM), actives largely listed as inhibitors; active means well fitted inhibition curve with a large enough effect, not every such curve was filed as active; inconclusive means small, poorly fitted or top-dose-only effect, or another doubt; inactive means no such curve, though single readings can be large or run the other way
Hits are given with their value; – = inactive; ? = inconclusive; · = not tested or not shown; [ ] = remark or other dose. Hits are enriched below; roughly 11% of the tested compounds scored in any of these assays. Unless noted, the call rests on the fitted dose curve; in most records, active means well fitted curve in the direction sought with a large enough effect; inconclusive means small, poorly fitted or top-dose-only effect, or another doubt; inactive means no such curve, though single readings can be large; an effect the other way counts as inactive or inconclusive.

SMILES	PNC inhibitor	ALOX12 inhib	IMPase inh	IMPase Li cell	HPGD inh	ALDH1A1 inh
CN(c1ccccc1C(=O)Nc1cccc(Cl)c1Cl)S(C)(=O)=O	–	–	–	–	–	–
CC(C)(C)NC(=S)NNC(=O)c1cccc(Br)c1	·	·	·	–	·	11µM
Cn1c(Cn2nnc3ccccc32)nnc1SCC(=O)N1c2ccccc2CCc2ccccc21	–	–	–	–	–	8.91µM
CC1C(=O)C(C)C(c2ccc3c(c2)OCO3)NC1c1ccc2c(c1)OCO2 (configuration not stated)	–	–	–	·	·	–
COc1ccc(S(=O)(=O)n2nc(OC(=O)C3CCCCC3)cc2N)cc1	–	–	–	–	–	2µM
COc1ccc(NC2=CC(c3cccc(OC)c3)N(c3ccc(OC)cc3)C2=O)cc1 (configuration not stated)	–	–	·	–	?	25.1µM
O=C(O)c1ccc2c(c1)C(=O)N(c1cccc(S(=O)(=O)Nc3cccc(C(F)(F)F)c3)c1)C2=O	·	·	·	–	·	–
Cc1[nH][nH]c(=O)c1C(c1c(C)[nH][nH]c1=O)c1cn(Cc2ccccc2Cl)c2ccccc12	–	–	·	–	–	0.45µM
CCOC(=O)C1=C(C)NC(=S)NC1c1ccsc1 (configuration not stated)	·	·	·	–	·	7.1µM
Cn1cccc1C(=O)N1CCC[C@@]2(CCN(c3cccc(-c4ccccc4)c3)C2)C1	·	–	·	–	?	–
Cc1ccc(OCCCC(=O)Nc2sc3c(c2C(N)=O)CCC(C)C3)cc1 (configuration not stated)	·	·	–	·	·	·
Cc1ccc2c(C)cc(=S)[nH]c2c1	·	·	·	–	·	–
COc1ccc(-c2nnc3n2-c2ccccc2SC3)cc1OC	?	–	–	–	35µM	16µM
O=S(=O)(/N=C(/c1ccccc1)N1CCCCCC1)c1ccccc1	·	·	·	–	·	?
Cc1ccc(CN2CCN(Cc3ccc(-n4cccn4)cc3C)CC2CCO)cc1 (configuration not stated)	·	·	·	–	·	–
CC(=O)c1ccsc1B(O)O	·	–	·	–	–	–
CCCCC[C@H](O)/C=C/C=C\CCCCCCCC(=O)O	·	–	·	–	–	–
CCOC(=O)C12CC1/C(=N\O)c1ccccc1O2 (configuration not stated)	·	·	·	–	·	–
O=C(NP(=O)(N1CCOCC1)N1CCOCC1)C1=C(N2CCOCC2)/C(=C\c2ccccc2)CC1	·	·	·	–	·	3.5µM
N#C/C(=C\c1cccc(Cl)c1)C(=O)c1ccccc1	·	·	·	·	·	0.71µM
O=C(/C=C/c1ccccc1)N1CCCC1CO (configuration not stated)	·	·	·	·	·	–[13.5 µM]
CC1CCCN(c2ccc(C(=O)OCn3nnc4ccccc4c3=O)cc2[N+](=O)[O-])C1 (configuration not stated)	–	–	–	–	16µM	–
COc1ccc(CCNC(=O)C2CCN(S(=O)(=O)c3cc(OC)ccc3OC)CC2)cc1	-83	–	–	–	–	?
O=[N+]([O-])c1cc(C(F)(F)F)ccc1-n1nnc2ccccc21	–	–	–	·	·	–
Cc1cccc(C)c1NC(=O)COC(=O)c1ccc(N2CCCC2)c([N+](=O)[O-])c1	–	–	·	–	–	–
SMILES	PNC inhibitor	ALOX12 inhib	IMPase inh	IMPase Li cell	HPGD inh	ALDH1A1 inh
CN(C)Cc1ccccc1-c1cncnc1Nc1ccncc1	·	·	·	–	·	–
COc1ccc(CCN2C(=O)C3C4CCC(C4=C(C)C)C3C2=O)cc1OC (configuration not stated)	–	–	·	–	–	13µM
Cc1nn(-c2ccccc2)c(N)c1C1(O)C(=O)N(C(C)C)c2ccccc21 (configuration not stated)	?	–	·	–	–	?
CCn1c(SCC(=O)N/N=C/c2cc(OC)c(OC)c(OC)c2)nc2ccccc21	–	–	·	–	–	25µM
CCN1C(=O)/C(=C\N2CCCCCC2)SC1=S	–	–	–	·	·	?
CCOC(=O)N1CCN(C(=O)CSc2ccc3nnc(CCNC(=O)c4ccc(OC)cc4)n3n2)CC1	·	·	·	–	·	7.9µM
CCNc1ccc(Br)cc(C(=O)/C=C/c2ccc(Cl)cc2)c1=O	–	?	·	–	?	25µM
COc1ccc2c(c1)Cc1sc(NC(=O)c3cccs3)nc1-2	?	?	–	–	–	2.5µM
Cc1cc(C)n2nc(C(=O)OCC(=O)Nc3ccc4c(c3)OC(F)(F)O4)nc2n1	–	–	–	–	–	–
CCC(CC)NC(=O)COC(=O)c1ccc(NS(=O)(=O)c2ccc3c(c2)OCCO3)cc1	–	–	–	–	25µM	?
CCn1cc(C(=O)NCc2ccco2)c(=O)c2cc(S(=O)(=O)N3CCc4ccccc4C3)ccc21	–	–	?	–	–	20µM
Cc1ccc(N2C(=O)c3ccccc3C2Nc2ccc(S(=O)(=O)N3CCCCC3)cc2)nc1 (configuration not stated)	–	–	–	–	–	14µM
CC(C)S(=O)(=O)N1CCN(c2ccnc3cc(Cl)ccc23)CC1	·	·	·	·	·	14µM
Cc1ccc(-c2csc3n[nH]c(=S)n23)cc1	?	?	–	–	28µM	?
N#C/C(=C\c1ccc(F)cc1)c1nc(-c2ccc(-c3ccccc3)cc2)cs1	·	·	–	·	·	·
CC(=O)N1CCc2cc(C(=O)CN3CCCCC3)ccc21	–	–	–	–	16µM	22µM
NC1=C2NC=N[C@@H]2N(C/C=C\c2ccccc2)C=N1	·	–[11.4 µM]	·	–	–	–[13.5 µM]
Cc1cc2cc(OCC(=O)O)ccc2n1C	-112.6	–	?	–	–	–
COc1ccc(NCc2nnc(SCC(=O)Nc3ccc(OC)cc3)n2C)cc1	·	·	·	–	·	–
CCNc1ccc(Br)cc(C(=O)/C=C/c2c(Cl)cccc2Cl)c1=O	–	?	–	–	8.9µM	7.9µM
O=C(c1ccc(Cn2cc(Cl)cn2)o1)N1CCN(Cc2ccc3c(c2)OCO3)CC1	-106.6	–	–	·	·	?
COc1cccc(C(=O)Nc2nc(-c3ccncc3)cs2)c1	·	·	·	–	·	20µM
COc1ccc(C(=O)N(Cc2ccco2)Cc2cccs2)c(O)c1	?	–	–	–	?	13µM
Cc1ccc(N2C(=O)c3ccccc3C2Nc2cccnc2)nc1 (configuration not stated)	–	–	–	–	–	–
CC1=CC(=O)c2c(O)ccc(O)c2C1=O	·	·	·	–	·	32µM
